Results: article PMC13083723 (Patterns, 2026)
In all, about 5,400 compounds went through this assay and about 190 (3.5%) showed an effect of 50% or more. This excerpt belongs to a sample that is enriched for strong results.

system: Vero-E6; assay: primary screen, phospholipidosis by LipidTOX staining; higher = more effect of the substance; settings: 10 µM
Outline: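 Single-concentration screen at 10 μM, with DMSO 0.1 v/v % and amiodarone 10 μM as controls. Read-out is LipidTOX Red phospholipid staining, which tolerates aldehyde fixation, in Vero-E6 cells.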

In order of rising result_ITMP:
1. Cc1ncc(COP(=O)([O-])O)c(CN(CCN(CC(=O)[O-])Cc2c(COP(=O)(O)O)cnc(C)c2[O-])CC(=O)[O-])c1[O-].[Mn+2]  -10.5%
2. CO/N=C(/C(=O)N[C@@H]1C(=O)N2C(C(=O)[O-])=C(CSc3nc(=O)c([O-])nn3C)CS[C@H]12)c1csc(N)n1  -8.18%
3. Cc1onc(-c2c(F)cccc2Cl)c1C(=O)N[C@@H]1C(=O)N2[C@@H]1SC(C)(C)[C@@H]2C(=O)[O-]  -6.63%
4. CCCCCCCCCCCCCCCC(=O)OCCC1CCN(CCCN2c3ccccc3Sc3ccc(S(=O)(=O)N(C)C)cc32)CC1  -5.2%
5. C[C@@H]1CN(Cc2ccc(F)cc2)[C@@H](C)CN1C(=O)c1cc2c(C(=O)C(=O)N(C)C)cn(C)c2cc1Cl  -5.07%
6. O=C([O-])[C@H](CC(=O)N1C[C@H]2CCCC[C@H]2C1)Cc1ccccc1  -4.71%
7. O=C([O-])C(Cl)Cl  -4.51%
8. C[N+]1([O-])[C@@H]2C[C@@H](OC(=O)[C@H](CO)c3ccccc3)C[C@H]1[C@@H]1O[C@@H]12 (some centres unmarked)  -4.04%
9. NC(N)=NCCNS(=O)(=O)c1cccc2cnccc12  -3.17%
10. CCCCCCCCCCCCCCCC=O  -3.07%
11. O=C(O)c1cnn(-c2nc3cc(Cl)c(OC(F)(F)F)cc3[nH]2)c1  -2.3%
12. C/C(=C\CNc1ncnc2nc[nH]c12)CO  -1.84%
13. C/N=C(/NS(=O)(=O)c1ccc(Cl)cc1)N1CC(c2ccccc2)C(c2ccc(Cl)cc2)=N1 (racemic)  -1.59%
14. CSc1ccc(C(=O)c2nc(O)[nH]c2C)cc1  -1.45%
15. Cc1c[nH]c(=O)n(CCCN2CCN(c3ccccc3OCC(F)(F)F)CC2)c1=O  -1.42%
16. C[C@H](CSC(=O)c1ccccc1)C(=O)N1C[C@@H](Sc2ccccc2)C[C@H]1C(=O)[O-]  -1.35%
17. O=C(CCc1ccncc1)NNC(=O)N1Cc2ccccc2Oc2ccc(Cl)cc21  -1.3%
18. NC[C@@H]1O[C@H](O[C@H]2[C@@H](O)[C@H](O[C@@H]3[C@@H](O)[C@H](N)C[C@H](N)[C@H]3O[C@H]3O[C@H](CO)[C@@H](O)[C@H](O)[C@H]3N)O[C@@H]2CO)[C@H](N)[C@@H](O)[C@@H]1O  -1.27%
19. CN1CCCCC1CCN1c2ccccc2Sc2ccc(S(C)=O)cc21 (centres unmarked)  -0.95%
20. O=C([O-])c1cc2cc(Cc3cccnc3)ccc2o1  -0.95%
21. O=C(NN1C(=O)[C@@H]2[C@@H]3C=C[C@@H]([C@H]4C[C@@H]34)[C@@H]2C1=O)c1ccc(C(F)(F)F)cc1  -0.89%
22. COc1ccccc1N1CCN(CCCCN2C(=O)c3ccccc3C2=O)CC1  -0.85%
23. O=S(=O)([O-])c1ccc(O)cc1  -0.61%
24. C[C@@]1(CO)[C@H](O)CC[C@@]2(C)[C@H]1CC[C@H]1C[C@@H]3C[C@@]12CC[C@]3(O)CO  0.12%
25. CC1CCC(O)C/C1=C\C=C1/CCCC2(C)C1CCC2C(C)/C=C/C(C)C(C)C (centres unmarked)  0.34%
26. O=S(=O)(c1cccc2cnccc12)N1CCNCC1  0.47%
27. O=C([O-])C1=C(CSc2nnnn2CS(=O)(=O)[O-])CS[C@@H]2[C@H](NC(=O)[C@H](O)c3ccccc3)C(=O)N12  0.51%
28. CC(C)(C)C(=O)OCOC(=O)C1N2C(=O)CC2S(=O)(=O)C1(C)C (centres unmarked)  3.85%
29. CC(C)(C)c1ccc(-c2nc3cccc(N4CCN(Cc5ccc6nccnc6c5)CC4)c3[nH]2)cc1  5.05%
30. CCCCCCCCCC(=O)OCCN1CCN(CCCN2c3ccccc3Sc3ccc(C(F)(F)F)cc32)CC1  5.56%
31. CN(C)c1ccc2nc3ccc(N(C)C)cc3[s+]c2c1  5.81%
32. COc1ccccc1N1CCN(CCCCN2C(=O)CCC2=O)CC1  6.62%
33. Clc1ccc2c(N3CCN(CCCN4CCN(c5ccnc6cc(Cl)ccc56)CC4)CC3)ccnc2c1  6.97%
34. CCCCOc1c(C(=O)c2c(F)cc(C)cc2F)cnc2[nH]ncc12  7.58%
35. Cc1[nH]c(/C=C2\C(=O)Nc3ccc(S(=O)(=O)N(C)c4cccc(Cl)c4)cc32)c(C)c1C(=O)N1CCN(C)CC1  7.98%
36. Cc1cc(C)cc(NC(=O)Cc2ccc(OC(C)(C)C(=O)[O-])cc2)c1  9.78%
37. O=C(CN1CCN(Cc2ccc3c(c2)OCO3)CC1)N1c2ccccc2Sc2ccccc21  15.4%
38. CO[C@@H]1[C@H](OC(=O)NC(=O)CCl)CC[C@]2(CO2)[C@H]1[C@@]1(C)O[C@@H]1CC=C(C)C  16.1%
39. OCCN1CCN(CC/C=C2/c3ccccc3Sc3ccc(Cl)cc32)CC1  17.9%
40. OCCOCCN1CCN(C2=Nc3ccccc3Sc3ccccc32)CC1  22.1%
41. CN(C)CCCN1c2ccccc2CCc2ccccc21  23.6%
42. CN(C)CCCN1c2ccccc2Sc2ccccc21  37.7%
43. CN1CCN(CCCN2c3ccccc3Sc3ccc(Cl)cc32)CC1  38.9%
44. CN(C)CCCN1c2ccccc2CCc2ccc(Cl)cc21  47.3%
45. OCCN1CCN(CCCN2c3ccccc3C=Cc3ccccc32)CC1  50.3%
46. CN1CCN(CCCN2c3ccccc3Sc3ccc(S(=O)(=O)N(C)C)cc32)CC1  50.3%
47. CCSc1ccc2c(c1)N(CCCN1CCN(C)CC1)c1ccccc1S2  59.1%
48. OCCN1CCN(CCCN2c3ccccc3Sc3ccc(C(F)(F)F)cc32)CC1  60.4%
49. O=S(=O)(NCCNC/C=C/c1ccc(Br)cc1)c1cccc2cnccc12  60.8%
50. CN1CCN(CC/C=C2/c3ccccc3Sc3ccc(S(=O)(=O)N(C)C)cc32)CC1  61.9%
51. CSc1ccc2c(c1)N(CCC1CCCCN1C)c1ccccc1S2 (centres unmarked)  68.1%
52. CCN(CC)CCCCN1c2ccccc2Oc2ccc(Cl)cc21  69.7%
53. CN1CCN(CCCN2c3ccccc3Sc3ccc(C(F)(F)F)cc32)CC1  81.3%
54. OCCN1CCN(CC/C=C2/c3ccccc3Sc3ccc(C(F)(F)F)cc32)CC1  83.6%
55. OCCN1CCN(CCCN2c3ccccc3Sc3ccc(Cl)cc32)CC1  84.7%
56. CN(C)CCCN1c2ccccc2Sc2ccc(Cl)cc21  104%
